Sampled rows, rich in hits. Any-hit rate of the full collection: about 4.3%.
rCAG RNA binder: binds r(CAG) RNA repeats; r(CAG) RNA repeat, TO-PRO-1 dye displacement fluorescence; 1.3% of 370,000 active; inhibition, % at 3 µM;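 active means inhibition above the plate cutoff, the mean of all test compounds on that plate plus 3 SD, cut at about 35% in these data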;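 further: higher means more dye released from RNA so lower well fluorescence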
FAS TE block: blocks the thioesterase domain of human fatty acid synthase; recombinant FAS-TE, OMFH fluorogenic substrate, fluorescence endpoint; AID 602261; 0.67% of 360,000 active; inhibition, % at 15 µM;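 active means compounds whose normalised, plate-corrected inhibition of enzyme fluorescence in the single-dose primary screen is 50% or more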
Target sequence (P49327 whole entry, looked up, the tested form may be a part): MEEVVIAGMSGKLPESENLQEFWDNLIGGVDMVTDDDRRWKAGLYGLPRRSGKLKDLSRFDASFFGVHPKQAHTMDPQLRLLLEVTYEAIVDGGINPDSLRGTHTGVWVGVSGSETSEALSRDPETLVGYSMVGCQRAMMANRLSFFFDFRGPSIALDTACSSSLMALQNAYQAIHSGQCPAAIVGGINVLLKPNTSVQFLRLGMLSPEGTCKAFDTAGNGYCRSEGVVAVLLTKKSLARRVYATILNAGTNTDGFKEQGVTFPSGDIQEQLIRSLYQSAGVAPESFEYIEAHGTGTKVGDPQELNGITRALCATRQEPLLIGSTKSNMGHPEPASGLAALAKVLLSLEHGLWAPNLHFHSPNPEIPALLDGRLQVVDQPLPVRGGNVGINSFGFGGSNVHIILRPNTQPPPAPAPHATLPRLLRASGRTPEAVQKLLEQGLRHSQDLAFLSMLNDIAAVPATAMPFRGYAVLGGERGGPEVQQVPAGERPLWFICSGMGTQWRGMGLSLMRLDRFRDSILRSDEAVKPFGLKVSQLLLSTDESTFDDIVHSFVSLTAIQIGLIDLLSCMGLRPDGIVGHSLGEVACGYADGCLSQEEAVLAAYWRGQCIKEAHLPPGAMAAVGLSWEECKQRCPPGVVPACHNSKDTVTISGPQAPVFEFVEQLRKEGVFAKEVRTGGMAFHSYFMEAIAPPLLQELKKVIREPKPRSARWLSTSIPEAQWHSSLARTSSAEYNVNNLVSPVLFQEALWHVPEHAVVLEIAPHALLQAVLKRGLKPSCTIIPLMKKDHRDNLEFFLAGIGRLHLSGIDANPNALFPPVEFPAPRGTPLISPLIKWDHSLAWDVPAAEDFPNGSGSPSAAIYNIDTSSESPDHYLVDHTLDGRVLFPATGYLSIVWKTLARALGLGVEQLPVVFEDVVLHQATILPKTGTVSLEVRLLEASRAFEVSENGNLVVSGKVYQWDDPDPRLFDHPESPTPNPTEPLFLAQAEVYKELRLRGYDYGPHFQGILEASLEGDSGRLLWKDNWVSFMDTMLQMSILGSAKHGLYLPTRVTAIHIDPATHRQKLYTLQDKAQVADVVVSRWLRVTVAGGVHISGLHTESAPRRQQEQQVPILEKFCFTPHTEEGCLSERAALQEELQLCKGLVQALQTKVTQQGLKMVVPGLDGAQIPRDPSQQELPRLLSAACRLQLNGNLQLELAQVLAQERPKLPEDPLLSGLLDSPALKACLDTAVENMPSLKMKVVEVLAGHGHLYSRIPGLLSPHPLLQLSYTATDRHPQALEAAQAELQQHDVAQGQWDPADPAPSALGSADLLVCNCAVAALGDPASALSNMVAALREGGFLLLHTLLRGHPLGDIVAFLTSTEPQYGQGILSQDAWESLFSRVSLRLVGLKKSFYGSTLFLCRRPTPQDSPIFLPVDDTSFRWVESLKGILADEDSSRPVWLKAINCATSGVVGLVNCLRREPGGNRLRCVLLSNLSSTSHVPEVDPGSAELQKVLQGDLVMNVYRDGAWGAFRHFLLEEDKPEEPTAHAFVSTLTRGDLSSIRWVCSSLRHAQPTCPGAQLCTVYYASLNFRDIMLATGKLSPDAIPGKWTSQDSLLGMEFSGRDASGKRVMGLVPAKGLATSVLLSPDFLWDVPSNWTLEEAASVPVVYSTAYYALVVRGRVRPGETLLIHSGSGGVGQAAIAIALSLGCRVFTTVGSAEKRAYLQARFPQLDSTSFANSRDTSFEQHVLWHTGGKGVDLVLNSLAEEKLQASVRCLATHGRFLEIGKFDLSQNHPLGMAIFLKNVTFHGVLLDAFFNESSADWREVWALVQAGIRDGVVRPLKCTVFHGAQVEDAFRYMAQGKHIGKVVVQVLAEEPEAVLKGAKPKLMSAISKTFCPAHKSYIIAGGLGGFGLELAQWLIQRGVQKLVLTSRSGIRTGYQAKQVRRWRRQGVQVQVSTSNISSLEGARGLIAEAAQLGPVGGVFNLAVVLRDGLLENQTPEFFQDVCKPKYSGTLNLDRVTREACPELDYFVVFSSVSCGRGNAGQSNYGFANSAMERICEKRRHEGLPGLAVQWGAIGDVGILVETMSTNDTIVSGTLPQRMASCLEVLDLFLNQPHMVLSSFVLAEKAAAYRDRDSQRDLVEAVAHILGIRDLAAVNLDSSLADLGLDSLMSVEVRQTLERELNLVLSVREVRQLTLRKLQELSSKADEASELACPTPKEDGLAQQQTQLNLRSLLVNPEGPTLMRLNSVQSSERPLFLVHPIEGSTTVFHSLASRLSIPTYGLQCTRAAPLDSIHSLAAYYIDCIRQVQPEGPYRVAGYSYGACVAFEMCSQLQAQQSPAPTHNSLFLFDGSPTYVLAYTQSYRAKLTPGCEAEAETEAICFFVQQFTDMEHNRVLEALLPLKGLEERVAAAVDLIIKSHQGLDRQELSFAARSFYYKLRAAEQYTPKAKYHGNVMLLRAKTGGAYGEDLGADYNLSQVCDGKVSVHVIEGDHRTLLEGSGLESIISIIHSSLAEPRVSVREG
GRIN3A LBD mod: NR3A (human) ligand-binding domain modulation | NR3A LBD differential scanning fluorimetry, Tm shift; 0% = protein alone, 100% = glycine-bound protein | Tm shift relative to glycine control, % at 25 µM | 2.5% of 340,000 active;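 active means melting temperature shift of at least 10% of the positive control shift, at one fixed dose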
NadD block: blocks S. aureus nicotinate mononucleotide adenylyltransferase; purified NadD enzyme, colorimetric absorbance read-out; inhibition, % at 20 µM; 0.78% of 360,000 active; AID 602399; in the data active means inhibition above about 26%
Numbers stand for hits; 0 = inactive; - = no result given.

SMILES	rCAG RNA binder	FAS TE block	GRIN3A LBD mod	NadD block
C=C1CN(CC(=O)OC)S(=O)(=O)c2ccccc21	0	0	0	0
CN(Cc1ccccc1F)C(=O)C1C2C=CC3(CN(Cc4ccccc4)C(=O)C13)O2 (centres undefined)	0	-	-	-
COC(=O)[C@]12C[C@H](CC(=O)NCc3ccc(C)o3)C(=O)N(Cc3ccco3)C1=C[C@H](C(C)C)O[C@@H]2C1CC1	0	-	-	-
CSc1c(N(C)C)c(=O)c1=S	0	-	-	-
CCOC(=O)[C@]12CCCCC/C=C\1N(CCc1ccc(Cl)cc1)C(=O)[C@H]2CC(=O)NCc1ccc(C)o1	0	-	-	-
C/C(=N\OC(=O)c1cccc(C)c1)c1sc(-c2ccccc2)nc1C	0	0	18	0
CCCCCCCCCCCCCCCC[n+]1cccc2ccccc21	0	0	39	53
CCc1ccc(-c2cc(C)no2)cc1S(=O)(=O)Nc1cc(C)on1	0	0	31	0
CCCCCC(=O)N/N=C/c1cc(Br)c(O)c(OC)c1	0	0	0	0
CC(C)CN(CCNC(=O)c1cn(C)c2ccc(S(=O)(=O)N3CCCC3)cc2c1=O)CC(C)C	0	0	25.6	0
Cc1cc(C)c2sc(NC(=O)c3ccc([N+](=O)[O-])o3)nc2c1	0	0	15	0
N#C/C(=C/c1ccc(OCc2ccc(C(=O)O)cc2)c(Br)c1)c1cccc(F)c1	0	0	0	0
CCOC(=O)c1ccc(NC(=O)Nc2ccc(F)cc2)cc1	0	0	35.0	0
C/C(=N\NC(=O)c1ccc(NS(=O)(=O)c2cccs2)cc1)c1ccc(C(C)(C)C)cc1	0	0	15	0
CN1C(=O)C(c2cn(C)c3ccccc23)(c2cn(C)c3ccccc23)c2ccccc21	0	-	-	-
CCn1c(COc2ccc(C)cc2)nnc1SCC(=O)Nc1ccc(C(=O)OC)cc1	0	-	-	-
COC(=O)c1ccc(NC(=O)Nc2ccc([N+](=O)[O-])cc2)cc1	0	0	34.0	0
Cc1ccc(C(=O)Nc2ccc(S(=O)(=O)N3CCCC3)cc2)s1	0	0	24	0
C#CCNC(=O)C[C@H]1C[C@@]2(C(=O)OC)C(=C[C@H](C3CCCC3)O[C@@H]2C)N(Cc2ccco2)C1=O	0	-	-	-
Nc1[nH]c(C(=O)c2ccccc2)c(-c2ccccc2Cl)c1C(=O)NCCc1c[nH]c2ccccc12	0	-	-	-
COC(=O)[C@H](C(C)C)N1Cc2nnn(CC3CCCCC3)c2-c2ccccc2S1(=O)=O	0	-	-	-
O=C(N/N=C/c1c[nH]c2ccccc12)c1ccn[nH]1	0	0	11	0
CCOC(=O)c1ccc(N=Nc2c(C)[nH]n(-c3ccccc3)c2=O)cc1	0	0	0	0
COc1ccc(-n2c(COc3ccc(Cl)cc3)nnc2SCc2nc3ccccc3[nH]2)cc1	0	-	-	-
COc1ccc(C)cc1-n1c(SCC(=O)Nc2cc(C)on2)nc2ccccc2c1=O	0	0	0	0
SMILES	rCAG RNA binder	FAS TE block	GRIN3A LBD mod	NadD block
CSc1nc2ccccc2n1Cc1cccc(F)c1	0	0	0	0
COc1ccc2nc(NC(=O)c3ccc4ncsc4c3)sc2c1	-	0	26.3	0
Cc1cccc(-c2cnn(-c3ccccc3)c2N)c1	0	0	0	0
Brc1cccc(Cn2ccc3ccc(-c4ccc5ccn(Cc6cccc(Br)c6)c5c4)cc32)c1	0	-	-	-
COc1cc(NC(=O)c2csc(N)n2)cc(C(=O)Nc2cccc(C(F)(F)F)c2)c1	0	0	19	0
COc1ccc(NC(=O)CNC(=O)c2ccc([N+](=O)[O-])cc2)cc1	0	0	0	0
Cc1cccc(N(Cc2ccccc2)C(=O)c2ccc(CS(C)(=O)=O)cc2)c1	0	0	14.1	0
Cc1ccc(C(=O)N/N=C/c2cc(C)n(-c3ccc(Br)cc3)c2C)cc1[N+](=O)[O-]	0	0	14.5	35.1
CCOC(=O)CC(=O)CSc1nc2c(c(C)c1C#N)CCC2	0	0	20	0
CC(=O)c1cc(-c2ccc(-c3cc(C(=O)O)c4ccccc4n3)cc2)c(=O)n2c1CCC2	0	-	-	-
CN1c2ccccc2C(O)=C(C(=S)Nc2ccc(Cl)cc2)S1(=O)=O	68.5	0	27.8	0
COc1ccc(C(=O)O/N=C(\N)c2cccc(C)c2)cc1OC	0	0	18	0
Cc1cc(C)nc(OC(C(=O)O)C(OCc2ccccc2)(c2ccccc2)c2ccccc2)n1 (centres undefined)	0	0	0	0

Compound activity from PubChem BioAssay.
